Screening data as filed in PubChem.
Shiga inhibitor: A qHTS for Small Molecule Inhibitors of Shiga Toxin | Vero cells, Shiga toxin protein synthesis inhibition reporter | 290,000 compounds, 9.2% hits | inhibition, % at 38.7 µM; in the data active = inhibition mostly above about 28%, no sharp cut-off; inactive = mostly below about 43%
Pf growth 48h: Primary qHTS for delayed death inhibitors of the malarial parasite plastid, 48 hour incubation | P. falciparum luciferase growth in erythrocytes, 48 h | Potency, µM (doses to about 28.7 µM), usual class: inhibitors | 310,000 compounds, 5.9% hits | AID 504832, 2011
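Here the parasites carry a stable luciferase gene and grow inside erythrocytes in Albumax-based RPMI medium with compound for one erythrocytic cycle. Activity is scored as loss of luminescent signal.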
NS1 function inh: qHTS Assay for Inhibitors of Influenza NS1 Protein Function | 270,000 compounds, 0.4% hits | AID 2326, 2010 | Potency, µM (titrated, usually from 46.1 µM); calls by dose curve; note: actives are rising curves; nearly all actives have a fitted effect of over 50% in size
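OD600 was taken as the measure of yeast growth restored by compound in an NS1-expressing S. cerevisiae strain. Cells had been washed out of glucose medium and diluted 1:100 into galactose -URA medium, pH 6.0.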
Giardia FBPA inh: qHTS Assay for Inhibitors of Fructose-1,6-bisphosphate Aldolase from Giardia Lamblia | 290,000 compounds, 0.71% hits | Potency, µM (top dose mostly 59.6 µM), actives largely listed as inhibitors | AID 2451, 2010 | A8B2U2 | purified Giardia FBPA; note: nearly all actives have a fitted effect of over 55% in size
Target sequence (A8B2U2 whole entry, looked up): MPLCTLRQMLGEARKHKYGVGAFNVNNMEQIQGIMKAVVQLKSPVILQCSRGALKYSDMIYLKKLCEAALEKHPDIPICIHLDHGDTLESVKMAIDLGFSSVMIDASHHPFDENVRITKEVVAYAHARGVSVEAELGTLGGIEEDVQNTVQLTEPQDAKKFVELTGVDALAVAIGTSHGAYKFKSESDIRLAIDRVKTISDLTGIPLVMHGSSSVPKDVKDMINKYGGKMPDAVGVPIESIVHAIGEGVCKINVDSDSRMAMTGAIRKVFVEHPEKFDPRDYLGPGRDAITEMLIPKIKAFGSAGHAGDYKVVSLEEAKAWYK
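Giardia FBPA (40 nM reagent) was preincubated 10 min at RT with compound (up to 57.5 uM final), then substrate plus GAPDH/TPI/NAD/arsenate coupling system with diaphorase/resazurin was added; resorufin fluorescence (525/598 nm) was read after 20 min.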
Pf growth 96h: Primary qHTS for delayed death inhibitors of the malarial parasite plastid, 96 hour incubation | P. falciparum luciferase reporter growth, 96 h | Potency, µM (titrated, usually from 28.7 µM), most hits filed as inhibitors | 320,000 compounds, 6.9% hits
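Readout is luminescence from an integrated firefly luciferase in P. falciparum. Red cells, 2% hematocrit and 0.05% parasitemia final, were cultured with compound through two parasite generations (96 hours) at 37 C, 5% CO2.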
Cycloheximide cs: Cycloheximide Counterscreen for Small Molecule Inhibitors of Shiga Toxin | cell reporter, cycloheximide protein synthesis inhibition counterscreen | max response, % | 300,000 compounds, 12% hits; in the data active = max response mostly above about 13%, no sharp cut-off; inactive = mostly below about 14%; note: read at 38.3 µM for the half of the compounds with a filed dose
Hits are given with their value; n = inactive; u = inconclusive; x = not tested or not shown; + = active, no number; [ ] = remark or other dose. A selection: hits, their analogues and other compounds. The true share with any hit is near 21%. Unless noted, calls come from the whole dose curve; as a rule, active = well fitted curve in the direction sought with a large enough effect; inconclusive = small, poorly fitted or top-dose-only effect, or another doubt; inactive = no such curve, though single readings can be large; an effect the other way counts as inactive or inconclusive.

SMILES	Shiga inhibitor	Pf growth 48h	NS1 function inh	Giardia FBPA inh	Pf growth 96h	Cycloheximide cs
N#Cc1cnc(Oc2ccc(Cl)cc2)nc1N	n	n	n	n	n	19
COc1cccc(N2CC(C(=O)NC3CCCCC3)CC2=O)c1 (configuration not stated)	n	n	n	n	x	n
N#C/C(=C\c1ccc[nH]1)C(=O)Nc1ccccc1Cl	61	n	n	x	n	33
CCc1nc2ccc(C(=O)N3CCN(c4ccccc4)CC3)cc2nc1CC	n	n	n	x	2.6µM	n
COc1ccc2c(=O)c(-c3ccc4c(c3)OCO4)coc2c1	76	n	n	n	n	68
COC(=O)c1ccccc1S(=O)(=O)Oc1ccc(-c2ccc(C(=O)O)cc2)cc1	n	n	n	x	u	n
COc1ccc(N2CC(C(=O)N[C@@H](C)C(=O)NC3CCCCC3)CC2=O)cc1 (some centres not stated)	n	n	n	n	n	n
COc1ccc(CN2CC[C@H]3C=CCc4cccc(c43)C2)cc1	x	3.7µM	x	x	u	x
N#Cc1ccc(CN2CCN(C(=O)c3cn(Cc4ccccc4)nc3-c3cccnc3)CC2)cc1	x	n	x	x	u	x
O=C(CS(=O)(=O)c1cn(Cc2ccc(Cl)cc2)c2ccccc12)N1CCCC1	n	x	n	n	8.3µM	n
CCOc1cc(CNCCc2ccc(S(N)(=O)=O)cc2)cc(Cl)c1OCc1ccccc1	n	13µM	n	n	13µM	n
COc1ccc(S(=O)(=O)NCC(c2cccnc2)N2CCN(c3ccccc3)CC2)cc1C (configuration not stated)	n	x	n	n	u	n
COc1ccc(C(=O)Nc2ccc(NC(=O)C3CCCCC3)nc2)cc1	n	n	n	n	u	n
CC(=O)c1ccc(Nc2ccc(-c3ccccc3C)nn2)cc1	107	n	n	n	n	55
N/C(Cn1cncn1)=N\OC(=O)c1ccc(Cl)cc1Cl	n	n	x	n	n	n
O=C(N/N=C/c1cccnc1)c1ccc2c(c1)OCO2	55.0	n[0.00184 µM]	n	n	n	38.4
Cn1c(=O)oc2cc(S(=O)(=O)NCCN3CCc4ccccc4C3)ccc21	n	n	n	n	8.3µM	n
O=S(=O)(NCC(c1cccnc1)N1CCN(Cc2ccccc2)CC1)c1cc(F)ccc1F (configuration not stated)	n	u	n	x	10µM	n
CCc1nc2ccc(C(=O)N3CCN(c4ccc(Cl)cc4)CC3)cc2nc1CC	n	n	n	n	5.2µM	n
COC(=O)CCC(=O)OC1(C)C(=O)C=C2C=C(C3CC3)N(C3CCCC3)C=C2C1=O (configuration not stated)	n	u	n	u	7.4µM	n
O=C(NCCCc1ccncc1)C1CCC(=O)N(CCc2cccc(F)c2)C1 (configuration not stated)	n	n	n	n	n	n
NC(=O)c1ccccc1NC(=O)COc1ccc2c(c1)OCO2	85	n	n	n	u	29
COc1cccc(CC2(CO)CCN(S(=O)(=O)c3ccc(OC)cc3OC)CC2)c1	n	u	n	n	n	n
CN1CCN(C2=C(Cl)C(=O)N(c3ccc(Cl)c(Cl)c3)C2=O)CC1	n	n	n	n	n	23
COc1ccc(C(=O)C2CCCN(C(=O)c3cccc(N4CCCC4=O)c3)C2)cc1OC (configuration not stated)	n	u	n	n	n	n
SMILES	Shiga inhibitor	Pf growth 48h	NS1 function inh	Giardia FBPA inh	Pf growth 96h	Cycloheximide cs
O=C(Cn1c(=O)oc2ccccc21)N1CCN(c2ccccc2)CC1	n	n	n	n	13µM	n
c1ccc(-c2ccc(-c3[nH]ncc3CN3CCC(N4CCSCC4)CC3)cc2)cc1	48	n	n	n	n	7.3
CC(C)(C)C#CCn1c(/C=[N+](\[O-])C2CCCCC2)nc2ccccc21	n	n	n	u	n	n
CCCC(=O)c1cc(F)c(N2CCN(S(=O)(=O)c3ccccc3)CC2)cc1C	n	u	n	n	n	n
COCCn1c(=O)[nH]c2cc(C(=O)N3CCN(c4cccc(C(F)(F)F)c4)CC3)ccc2c1=O	n	u	n	n	12µM	n
COc1ccc(OC)c(NC(=O)CN(Cc2ccccc2)S(C)(=O)=O)c1	n	n	n	n	u	n
CCOC(=O)C1=C(C)Nc2sc(C(=O)c3ccc(OC)cc3)c(N)c2C1c1ccc(C(=O)OC)cc1 (configuration not stated)	n	7.38µM	n	n	5.86µM	n
COC(=O)C1=C(c2ccc(OC)cc2)OC(=O)C1(C)C	n	n	n	n	u	n
COP(=O)(OC)C(NC(=O)/C=C/c1ccccc1)C(Cl)(Cl)Cl (configuration not stated)	55	n	x	n	n	n
C[C@]12CC[C@H]3c4ccc(O)cc4CC[C@@H]3[C@H]1CC[C@@H]2OC(=O)CCC1CCCC1	x	16.9µM	n	x	13.5µM	x
CC(NC(=O)c1ccco1)C(c1cccs1)N1CCN(c2ccccc2F)CC1 (configuration not stated)	n	u	n	n	x	n
CCOC(=O)CSc1nc2cc3c(cc2cc1CC)OCCO3	n	u	n	n	12µM	n
Cc1ccc(C2C(/C=C3/SC(=S)NC3=O)=C(c3cccs3)Oc3ccccc32)cc1 (configuration not stated)	n	x	n	n	9.3µM	n
C=CCn1c(=N)n(CC(=O)c2ccc(Br)s2)c2ccccc21	n	12µM	n	n	13µM	n
CC(=O)Nc1ccc(NC(=O)N2CCCCC2)cc1	n	n	u	n	n	n
CCOC(=O)c1[nH]c2ccccc2c1NC(=S)Nc1cccc(C)c1	n	n	n	n	n	32
C/C(=N\NC(=O)c1ccc(F)cc1)c1cccc(NC(=O)c2cccc(F)c2)c1	35	u	n	x	n	16
CCOc1ccc(-c2nnc(NC(=O)CCCOc3cccc(C)c3)o2)cc1	70.4	n	n	n	u	25.7
NS(=O)(=O)c1ccc(CCNCc2cc(Br)ccc2OCc2ccccc2)cc1	n	13µM	n	n	n	n
Cc1ccc(NC(=O)COc2ccc3c(c2)OCO3)c(C)c1	x	n	x	x	n	x
COc1cc(/C=N/Nc2cc(C)nc(NS(=O)(=O)c3ccc(C)cc3)n2)ccc1O	n	n	n	n	n	n
O=C(CSc1ccc(-c2cccnc2)nn1)N1CCCCCC1	n	n	x	n	n	n
O=C(Nc1cn(-c2ccccc2)nc1-c1ccc(Cl)cc1)c1ccccc1	n	n	n	n	u	n
Cc1ccc(C)c(S(=O)(=O)N2CCN(C(=O)c3ccccc3Cc3ccccc3)CC2)c1	x	11.7µM	x	x	u	x
CC1CCCN(S(=O)(=O)c2ccc3c(c2)c(=O)nc2ccccn23)C1 (configuration not stated)	n	u	n	n	n	n
CN(CCO)c1cc(NCCCN2CCC(Cc3ccccc3)CC2)c2nonc2c1[N+](=O)[O-]	n	10µM	x	n	n	n
